# Laboratory results as given in the supplement of paper PMC4723716.
# ± gives the uncertainty stated by the source. Whole data set: some 9,900 compounds, median “viability index relative to DMSO control” near 1, cut for the lowest 2% near 0.85. Many of the other results were omitted from the sample, so the lowest values are more common in it than they were.
# System: Plasmodium falciparum NF54 stage V gametocytes
# Test: viability index relative to DMSO control (fraction); higher = less gametocyte killing
# Settings: 2.5 µM, incubation time: 72 h
# Summary of the method: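 Viability index is the count of red-stained particles in a well divided by the plate mean of solvent-only wells. Particles of 20–70 µm2 were counted in one imaged field per well after one to two hours with 3 µl of 2.5 µM MitoTracker Red CMXRos and 0.13% saponin. Before staining, P. falciparum NF54 stage V gametocytes in serum-free medium (0.75% gametocytemia, 1.25% hematocrit, 10 µl, 1,536-well plates) were kept with compound at 2.5 µM for 72 hr at 37°C under low oxygen.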
# [1] = library set: Broad Institute DOS
# [2] = library set: Broad Institute Blood Stage
SMILES,viability index [1],viability index [2]
COc1ccc(S(=O)(=O)Nc2ccc3c(c2)CC(=O)N([C@@H](C)CO)C[C@H](C)[C@H](CN(C)Cc2ccc(C(=O)Nc4ccccc4N)cc2)O3)cc1,0.993 ± 0.024,
COCC#Cc1ccc([C@@H]2[C@H](CO)N3CCCCN(Cc4cccnc4)C[C@@H]23)cc1,1.03 ± 0.068,
CC(C)(C)[S@@](=O)N1Cc2cc(C(=O)NC3CCC3)nc(-c3cccc(Br)c3)c2[C@H]1CCO,0.994 ± 0.058,
C[C@@H]1CCCCO[C@@H](CN(C)C(=O)Nc2cccc3ccccc23)[C@H](C)CN([C@@H](C)CO)C(=O)c2cc(NC(=O)CCC(F)(F)F)ccc2O1,1 ± 0.061,
N#Cc1cccc(-c2ccc3c(c2)[C@H]2[C@H](CCN2S(=O)(=O)c2ccc(F)cc2)[C@@H](CO)N3)c1,0.949 ± 0.023,
C[C@@H]1CN([C@H](C)CO)C(=O)c2c(c3ccccc3n2C)-c2ccccc2CO[C@H]1CN(C)C(=O)[C@@H](Cc1ccccc1)N(C)C,1.14 ± 0.11,
O=C(c1cnccn1)N1C[C@@H]2N[C@H](C1)[C@@H]2c1ccc(/C=C/c2ccccc2)cc1,1.05 ± 0.026,
CC(C)NC(=O)Nc1cccc2c1O[C@H](CN(C)C(=O)Nc1ccccc1)[C@@H](C)CN([C@H](C)CO)C2=O,0.975 ± 0.13,
COc1ccc(S(=O)(=O)Nc2ccc3c(c2)C(=O)N([C@H](C)CO)C[C@H](C)[C@@H](CN(C)Cc2ccc(C(F)(F)F)cc2)OCCCC[C@H](C)O3)cc1,1.07 ± 0.051,
C[C@@H]1CN([C@@H](C)CO)C(=O)c2cccc(NC(=O)c3nc4ccccc4s3)c2O[C@H]1CN(C)C(=O)Nc1ccc(C(F)(F)F)cc1,,0.811 ± 0.058
C[C@@H]1CN([C@@H](C)CO)C(=O)c2ccccc2-c2ccccc2CO[C@@H]1CN(C)C(=O)Nc1cccc(Cl)c1Cl,0.946 ± 0.053,
Cc1cccc(-c2ccc([C@@H]3[C@@H]4CN(C(=O)c5ccncc5)C[C@H]3N4)cc2)c1,1.09 ± 0.12,
COc1cccc(S(=O)(=O)N(C)C[C@@H]2Oc3ncc(C#Cc4ccc(OC)c(OC)c4)cc3C(=O)N([C@H](C)CO)C[C@@H]2C)c1,,1.01 ± 0.04
O=C(C1CCC1)N1C[C@@H]2N[C@H](C1)[C@@H]2c1ccc(-c2cncnc2)cc1,1.115 ± 0.0039,
Cc1ccc(S(=O)(=O)Nc2cccc3c2O[C@@H](CN(C)C(=O)Nc2ccc(C(F)(F)F)cc2)[C@@H](C)CN([C@H](C)CO)C3=O)cc1,1.08 ± 0.061,
Fc1cccc(-c2ccc([C@H]3[C@H]4CNC[C@@H]3N4CC3CCOCC3)cc2)c1,1.02 ± 0.0019,
O=C(C[C@H]1CC[C@H]2[C@@H](COC[C@@H](O)CN2Cc2ccc(C(F)(F)F)cc2)O1)N1CCc2ccccc2C1,0.968 ± 0.024,
CO[C@@H]1CN(C)C(=O)c2cc(NS(C)(=O)=O)ccc2OC[C@@H](C)N(C(=O)C2CCOCC2)C[C@@H]1C,1.17 ± 0.07,
CN1C(=O)c2cc(NC(=O)c3cccc(F)c3)ccc2OC[C@@H]2O[C@H](CC(=O)NCc3ccccc3Cl)CC[C@H]21,1.13 ± 0.036,
COc1ccc(C(=O)Nc2ccc3c(c2)C(=O)N(C)[C@@H]2CC[C@@H](CC(=O)NCC4CC4)O[C@H]2CO3)cc1,0.932 ± 0.15,
C/C=C/c1ccc2n(c1=O)C[C@H]1[C@H](CO)[C@@H](C(=O)Nc3nccs3)N(Cc3cc(F)ccc3F)[C@@H]21.C/C=C\c1ccc2n(c1=O)C[C@H]1[C@H](CO)[C@@H](C(=O)Nc3nccs3)N(Cc3cc(F)ccc3F)[C@@H]21,1.07 ± 0.056,
Cc1ccc(S(=O)(=O)Nc2ccc3c(c2)CC(=O)N([C@H](C)CO)C[C@@H](C)[C@@H](CN(C)S(=O)(=O)c2ccccc2)O3)cc1,0.949 ± 0.021,
O=C(Nc1ccccc1)N1CC(=O)N2[C@H](CO)[C@@H](c3ccc(C#CC4CCCCC4)cc3)[C@@H]2C1,1.04 ± 0.086,

SMILES,viability index [1],viability index [2]
COc1ccccc1C#Cc1ccc([C@@H]2[C@H](C#N)N(C(=O)C3CCC3)[C@H]2CO)cc1,1.03 ± 0.09,
O=C(c1ccccc1)N1CC(=O)N2[C@H](CO)[C@H](c3ccc(-c4ccccc4)cc3)[C@@H]2C1,1.02 ± 0.066,
CCCN(C)C[C@H]1Oc2cc(/C=C/c3ccccc3)ccc2S(=O)(=O)N([C@H](C)CO)C[C@H]1C,1.05 ± 0.026,
O=C(C1CCOCC1)N1CC(=O)N2[C@H](C1)[C@H](c1ccc(C#CCc3ccccc3)cc1)[C@@H]2CO,1.09 ± 0.14,
C[C@@H]1CN([C@H](C)CO)C(=O)c2cccc(NC(=O)Nc3ccc(F)cc3)c2O[C@H]1CN(C)S(=O)(=O)c1ccc(Cl)cc1,0.92 ± 0.22,
C[C@@H]1CN([C@@H](C)CO)C(=O)c2ccccc2-c2ccccc2CO[C@H]1CN(C)C(=O)Nc1cccc(Cl)c1Cl,0.72 ± 0.16,
C[C@H](CO)N1C[C@H](C)[C@H](CN(C)Cc2cccc3c2OCCCO3)OCc2ccccc2-c2ccccc2C1=O,1.04 ± 0.039,
COCC(=O)NC[C@@H]1[C@H](c2ccccc2)[C@H](CO)N1C(=O)c1ccccc1,0.986 ± 0.17,
OC[C@@H]1[C@H](c2ccc(C3=CCCC3)cc2)[C@H]2CN(Cc3ccncc3)CCCCN12,1.05 ± 0.068,
C/C=C/c1ccc([C@H]2[C@@H](CO)N(CC3CCCCC3)[C@@H]2CNC(C)C)cc1,,0.565 ± 0.068
COc1ccc2c3c([C@@H](CO)N(Cc4nccs4)C[C@]33CCN(CC3)C(=O)CN(C)C)n(C)c2c1,0.905 ± 0.039,
CN(C)C(=O)c1ccc(-c2ccc([C@H]3[C@@H]4CN(Cc5ccccc5Cl)C[C@H]3N4)cc2)cc1,0.846 ± 0.021,
O=C(Nc1cccc(F)c1)N1CCCCN2[C@H](C1)[C@H](c1ccc(C#Cc3cccnc3)cc1)[C@@H]2CO,0.836 ± 0.036,
Cc1noc(C)c1NC(=O)Nc1ccc2c(c1)C(=O)N([C@@H](C)CO)C[C@H](C)[C@H](CN(C)S(=O)(=O)c1cccs1)OCCCC[C@@H](C)O2,1.09 ± 0.045,
COc1cccc(S(=O)(=O)N2CCCCN3[C@H](CO)[C@@H](c4ccc(C#CCC(C)C)cc4)[C@@H]3C2)c1,0.941 ± 0.042,
COc1ccc2c3c([C@@H](CO)N(C[C@]33CN(C3)C(=O)Nc3cccc(F)c3)C(=O)C3CCOCC3)n(C)c2c1,1.06 ± 0.05,
C[C@@H]1CCCCO[C@@H](CN(C)C(=O)CCC(F)(F)F)[C@H](C)CN([C@@H](C)CO)C(=O)c2cc(NC(=O)C3CCCCC3)ccc2O1,1.13 ± 0.072,
O=C(Nc1ccccc1F)N1CCCCN2[C@H](CO)[C@@H](c3ccc(/C=C/c4ccccc4)cc3)[C@H]2C1,0.859 ± 0.037,
C[C@@H]1CN([C@@H](C)CO)C(=O)c2ccccc2-c2ccccc2CO[C@@H]1CN(C)Cc1ccc(Oc2ccccc2)cc1,0.871 ± 0.0091,
Cc1ccc(S(=O)(=O)N2CC[C@@H]3[C@H]2c2cc(-c4cccc(C(=O)N(C)C)c4)ccc2N[C@@H]3CO)cc1,0.885 ± 0.055,
O=C(c1ccccc1F)N1CC(=O)N2[C@H](C1)[C@@H](c1ccc(-c3cccnc3)cc1)[C@@H]2CO,,0.866 ± 0.049
O=S(=O)(c1ccc(F)cc1)N1C[C@@H]2N[C@H](C1)[C@@H]2c1ccc(/C=C/c2ccccc2)cc1,0.78 ± 0.029,
Cc1ccccc1-c1ccc([C@H]2[C@@H](CO)N3CCCCN(S(=O)(=O)Cc4ccccc4)C[C@@H]23)cc1,0.991 ± 0.063,
